Compound activity (PubChem)
Sampled rows, rich in hits. Any-hit rate of the full collection: about 20%.
Shiga toxin inh = A qHTS for Small Molecule Inhibitors of Shiga Toxin; Vero cells, Shiga toxin protein synthesis inhibition reporter; inhibition, % at 38.7 µM; hit rate 9.2% among 290,000; in the data active = inhibition mostly above about 28%, no sharp cut-off; inactive = mostly below about 43%; also: 0% is about no effect
HCMV inh = qHTS Assay for inhibitors of the human cytomegalovirus (HCMV). HFF cells, HCMV-luciferase reporter, 72 h; stronger effect = lower value. activity change, negative = inhibition, % at 57.5 µM. hit rate 4.5% among 410,000. AID 1259415, 2018; in the data active = activity change below about -60%; inconclusive = no clear call, values can overlap the other calls; inactive = above about -39%; also: % is scaled to controls: 0 for no effect and ±100 for the full control effect
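Compounds were evaluated in HFFs infected with an HCMV luciferase reporter virus (MOI 1 PFU/cell). Luciferase in lysates collected 72 h post infection served as the replication measure.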
Cycloheximide cs = Cycloheximide Counterscreen for Small Molecule Inhibitors of Shiga Toxin | AID 2314, 2010 | hit rate 12% among 300,000 | cell reporter, cycloheximide protein synthesis inhibition counterscreen | max response, %; in the data active = max response mostly above about 13%, no sharp cut-off; inactive = mostly below about 14%; also: read at 38.3 µM for the half of the compounds with a filed dose; 0% is about no effect
Pf growth 96h = Primary qHTS for delayed death inhibitors of the malarial parasite plastid, 96 hour incubation; P. falciparum luciferase reporter growth, 96 h; Potency, µM (titrated, usually from 28.7 µM), inactives show at the highest dose activity change, negative = inhibition, most hits filed as inhibitors; hit rate 6.9% among 320,000; AID 504834, 2011; also: potency is read from the fitted curve at half-maximal effect; % is scaled to controls: 0 for no effect and ±100 for the full control effect
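Plates of compound plus infected erythrocytes (2% hematocrit, 0.05% parasitemia final) incubate 96 hours, 37 C, 5% CO2. Detection reagent added; reduced luminescence from the parasites' luciferase reporter flags inhibition.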
Pf growth 48h = Primary qHTS for delayed death inhibitors of the malarial parasite plastid, 48 hour incubation; P. falciparum luciferase growth in erythrocytes, 48 h; Potency, µM (top dose mostly 28.7 µM), for inactives: at the highest dose activity change, negative = inhibition, actives largely listed as inhibitors; hit rate 5.9% among 310,000; AID 504832, 2011; also: potency is read from the fitted curve at half-maximal effect; % is scaled to controls: 0 for no effect and ±100 for the full control effect
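Firefly luciferase activity from engineered P. falciparum reports growth; inhibitors lower the luminescent signal. Cultures contained 2% hematocrit erythrocytes at 0.1% final parasitemia.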
The depositor's hits bear a star; ? = inconclusive; · = not tested or not shown. Unless noted, calls follow the shape of the dose curve; as a rule, active = well fitted inhibition curve with a large enough effect; inconclusive = small, poorly fitted or top-dose-only effect, or another doubt; inactive = no such curve, though single readings can be large or run the other way.

SMILES	Shiga toxin inh	HCMV inh	Cycloheximide cs	Pf growth 96h	Pf growth 48h
CCOC(=O)c1ccc(NS(=O)(=O)c2ccc3c(c2)OCCO3)cc1	·	-12.6	·	·	·
COC(=O)c1ccn(Cc2ccccc2Cl)n1	63.5*	6.2	43.7*	?	346.2%
CCCCCCCc1c(C)nc(N2CCOCC2)[nH]c1=O	-12.2	0.1	-5.0	·	1.47µM*
CC1COc2ccccc2N1C(=O)c1ccc(Cl)cc1 (stereo not given)	9.3	?	-4.4	32.4%	7.9%
CCOC(=O)c1cccc(NC(=O)CC2C(=O)N(c3ccc(Cl)cc3)C(=O)N2C2CCCC2)c1 (stereo not given)	·	-30.5	·	·	·
COc1cccc(CN(C(=O)COc2ccc(C)cc2)C2CCS(=O)(=O)C2)c1 (stereo not given)	-3.7	38.3	-9.9	22.5%	-3.6%
Cc1ccc(C2c3[nH]c4ccccc4c3C[C@H]3C(=O)N(c4ccccc4C(=O)N4CCC[C@H]4C(=O)O)C(=O)N23)cc1 (stereo not given in full)	2.6	73.8	-1.6	10.4µM*	?
Cc1c(Cl)cccc1NC(CC(=O)c1ccccc1)C(=O)OCC(=O)c1cccs1 (stereo not given)	80.8*	86.2	23.3*	-70.4%	2.0%
COc1ccc(N2CCN(C(=O)c3ccc(Br)o3)CC2)cc1	-3.9	5.5	-3.0	14.3%	-0.2%
CCOC(=O)c1sc2nc3c(cc2c1N)COC(C)(CC)C3 (stereo not given)	32.5	124.1	41.3*	-27.9%	86.7%
Cc1ccc(C)c(C(=O)COC(=O)C2CCN(c3ccc(C(F)(F)F)cn3)CC2)c1	·	-9.6	·	1.3%	?
Cc1ccc(-c2noc(-c3ccc(N4CCCCC4C)c([N+](=O)[O-])c3)n2)cc1 (stereo not given)	·	-21.1	·	·	·
CSc1cccc(NC(=O)Cn2c(=O)n(Cc3ccccc3)c(=O)c3sc4ccccc4c32)c1	·	-11.3	·	·	·
CO/N=C/c1ccc(Oc2ccc(C)cc2)nc1	44.9*	75.9	26.8*	4.7%	31.4%
COc1cccc(/C=C2\SC(=O)N(CCC(=O)N3CCC(C(=O)O)CC3)C2=O)c1	-5.9	-14.0	-7.5	?	1.0%
Cc1c(C)c2c(OCC(=O)NCC(C)C)cc3c(c2oc1=O)CCC(C)(C)O3	-4.7	4.8	-0.6	?	8.28µM*
Cc1ccc(C)n1-c1nnc(N2CCC(C(=O)Nc3ccccc3Br)CC2)s1	·	-30.8	·	·	·
Cn1c(=O)c2cc(S(=O)(=O)Nc3cc(C(=O)O)cc(C(=O)O)c3)ccc2n(C)c1=O	0.9	5.5	1.5	25.3%	42.6%
Cc1cc(OCCCN2CCC(C(O)(c3ccccc3)c3ccccc3)CC2)ccc1Br	·	-20.8	·	·	·
Cc1cc(C)cc(-n2c(SCC(=O)N3CCC(C)CC3)nc3c([nH]c4ccccc43)c2=O)c1	·	24.6	·	·	·
COc1ccc(-n2cc(-c3ccc4c(c3)OCO4)n(CC(=O)Nc3cccc(C)c3C)c2=O)c(OC)c1	·	-86.0*	·	·	·
O=Cc1ccccc1OCCOc1ccc([N+](=O)[O-])cc1	43.1	-36.4	25.6*	?	1.9%
O=C(/C=C/Nc1ccc(S(=O)(=O)Nc2ncccn2)cc1)c1ccc(Cl)c(Cl)c1	15.1	?	-1.1	0.0%	16.5%
O=C(CCN1C(=O)[C@@H]2Cc3ccccc3CN2C1=O)N[C@H](C(=O)O)c1ccccc1	16.6	?	-1.6	-22.9%	22.9%
Cc1ccc2[nH]c(C(=O)O)c(NC(=O)CN3CCN(c4cccc(C)c4C)CC3)c2c1	-6.5	53.2	-8.2	4.65µM*	0.0%
SMILES	Shiga toxin inh	HCMV inh	Cycloheximide cs	Pf growth 96h	Pf growth 48h
C[C@@H](NC(=O)[C@@H]1CCCN1C(=O)[C@@H]1CCCN1C(=O)c1cccc2ccccc12)c1ccccc1	·	-4.0	·	·	·
Cc1ccc(CNC(=O)c2c(Nc3ccccc3C)sc(C(=O)c3ccc(F)cc3)c2N)cc1	·	-75.5*	·	·	·
O=C(NCc1nc(-c2ccccc2)cs1)c1ccccc1	29.7*	-17.0	19.2*	-21.1%	87.7%
Clc1cncc(Cl)c1N/N=C/c1ccccc1	48.1*	16.6	28.8*	95.3%	40.3%
O=C1CN(C(=O)C2CCC(=O)N(CCc3ccc(Cl)cc3)C2)CCN1 (stereo not given)	-5.9	25.2	-1.2	1.2%	0.0%
Cc1cccc(-n2cnc3cc([N+](=O)[O-])ccc32)c1	14.2	-14.1	11.6*	2.6%	17.3%
O=C(NCc1ccccc1Cl)C(=O)c1c[nH]c2ccccc12	70.7*	?	28.8*	83.1%	-7.1%
O=C(Nc1ccc(CN2CCOCC2)cc1)c1ccc(Cl)cc1	36.2*	?	32.9*	41.3%	54.5%
CC(=O)c1ccc(OCC(=O)Nc2ccc3c(c2)CCC3)cc1	18.3	-36.5	19.7*	57.2%	-6.4%
